{
  "source": "ChEMBL document CHEMBL3988442",
  "about": "“University of Dundee, Small-Polar-MMV Screening Library” (2021)",
  "note": "Among all 48,000 compounds or so, about 13,000 (27%) showed an effect of 50% or more. The list shows a part of the results.",
  "data": [
    {"test_system": "Wolbachia pipientis", "assay": "Anti-Wolbachia Cell-Based Screen", "format": "functional", "set-up": "scale not given: in the data most compounds retested in dose-response had high values", "settings": "5 µM", "units": {"Percent Effect": "%"}, "values": [
      {"smiles": "O=C(CN1CC(c2nc(C3CC3)no2)C1)NCC1CCCO1.O=C(O)C(=O)O", "note": "(centres undefined)", "Percent Effect": 11.2},
      {"smiles": "CC(=O)Nc1cccc(CN2CCN(C3=NCC(C)(C)S3)CC2)c1", "Percent Effect": 100.4},
      {"smiles": "O=C(NCc1ccccn1)NCC(c1ccco1)N1CCCC1", "note": "(centres undefined)", "Percent Effect": 11.6},
      {"smiles": "O=C(CCn1c(=O)oc2ccccc21)NCC(O)c1ccc(F)c(F)c1", "note": "(centres undefined)", "Percent Effect": 132.5},
      {"smiles": "Cn1cc(CC(=O)N2CCOC(c3nc(C(C)(C)C)n[nH]3)C2)cn1", "note": "(centres undefined)", "Percent Effect": -9.292},
      {"smiles": "O=C(N1CCCC1)N1CCC2(CC1)COCCN(Cc1cccnc1)C2.O=C(O)C(F)(F)F.O=C(O)C(F)(F)F", "Percent Effect": -4.319},
      {"smiles": "O=C(NC1CCCCC1)N1C[C@H]2CN(c3cnccn3)C[C@@]2(C(=O)O)C1", "Percent Effect": -17.1},
      {"smiles": "Cc1ccc(NC2CCN(C(=O)c3ccc(F)c(C)c3)CC2)nn1", "Percent Effect": 89.48},
      {"smiles": "CCN1CC2(CC1=O)CN(C(C)=O)CCN(S(=O)(=O)CC)C2", "note": "(centres undefined)", "Percent Effect": -5.362},
      {"smiles": "O=C(O)[C@@H]1CN(C(=O)c2ccc3[nH]nnc3c2)C[C@H]1c1cccc(F)c1", "Percent Effect": 0.7419},
      {"smiles": "c1ccc(-c2cnc(CNC3CCc4ncnn4C3)o2)cc1", "note": "(centres undefined)", "Percent Effect": 7.622},
      {"smiles": "CC(=O)Nc1nc(C(=O)NCCOc2cccc(F)c2)cs1", "Percent Effect": 5.348},
      {"smiles": "CNS(=O)(=O)C1CCN(c2cc(C(C)C)nc(C(C)C)n2)C1", "note": "(centres undefined)", "Percent Effect": 80.93},
      {"smiles": "COC(=O)C1CCN(C(=O)c2ccc(N(C)S(C)(=O)=O)c(C)c2)CC1", "Percent Effect": -6.417},
      {"smiles": "COc1cc(C(=O)NCCS(=O)(=O)N(C)C)c2ccccc2n1", "Percent Effect": 5.496},
      {"smiles": "COc1cc(OC)cc(N2CCC(NC(=O)c3ccc[nH]3)CC2)c1", "Percent Effect": -4.011},
      {"smiles": "CC(C)(NC(=O)Cc1ccccc1F)C(=O)O", "Percent Effect": 90.43},
      {"smiles": "CN(C)c1cc2c(nn1)CCN(C(=O)c1cc3ccccc3[nH]c1=O)C2", "Percent Effect": 4.124},
      {"smiles": "Cc1ccc(CN2CCC3(CC2)NC(=O)CC3c2ccccc2)s1.O=C(O)C(F)(F)F", "note": "(centres undefined)", "Percent Effect": 95.7},
      {"smiles": "O=C(Nc1ccc(F)cc1F)NC1(CO)CCOCC1", "Percent Effect": -12.95},
      {"smiles": "Cc1cccc(N2CCN(CCNC(=O)c3ccnn3C)CC2)c1", "Percent Effect": 20.06},
      {"smiles": "CCN1CCC(CC(=O)NCC(O)c2ccc3ccccc3c2)CC1", "note": "(centres undefined)", "Percent Effect": -0.749},
      {"smiles": "Cc1ccc(CSCCn2nc3ccccn3c2=O)cc1", "Percent Effect": -0.2652},
      {"smiles": "CC(=O)Nc1cc(F)c(S(=O)(=O)N(C)CC2CCC2)c(F)c1", "Percent Effect": 32.27},
      {"smiles": "COCC1CCCN(c2cncc(OCc3ccccc3)n2)C1", "note": "(centres undefined)", "Percent Effect": 88.62},
      {"smiles": "Cc1cnc(CC2COCCN(C(=O)c3cncs3)C2)cn1", "note": "(centres undefined)", "Percent Effect": 133.5},
      {"smiles": "CCOc1cccc(NC(=O)c2cc(C)on2)n1", "Percent Effect": 91.67},
      {"smiles": "COc1cccc(CC(=O)N2CCc3ncnc(C)c3CC2)c1", "Percent Effect": -6.07},
      {"smiles": "COc1ccccc1OCCC(=O)NCc1ncc(C)c(OC)c1C", "Percent Effect": -4.89},
      {"smiles": "Cc1noc(C)c1CNC(=O)c1cn(CCC2CCCCN2)nn1", "note": "(centres undefined)", "Percent Effect": -0.3777},
      {"smiles": "CCCNC(=O)C[C@@H]1CCN(C(=O)c2cccnc2)C[C@@H]1CC", "Percent Effect": -4.226},
      {"smiles": "O=C(c1ccc[nH]1)N1CCCC1c1nc(-c2ccccc2)n[nH]1", "note": "(centres undefined)", "Percent Effect": 3.184},
      {"smiles": "CS(=O)(=O)N1CCCCCC1C1CCN(Cc2nc(C3CC3)no2)CC1", "note": "(centres undefined)", "Percent Effect": -7.435},
      {"smiles": "CC(C)CC(NC(=O)c1ccco1)c1nnc2ccccn12", "note": "(centres undefined)", "Percent Effect": 109.4},
      {"smiles": "Cc1ccccc1CNC(=O)N1C[C@H]2C[C@H](C(=O)N3CCCC3)[C@@H](C1)O2", "Percent Effect": 2.79},
      {"smiles": "CCOC1COC2(CCN(C(=O)c3cccc(C)n3)CC2)C1.O=C(O)C(F)(F)F", "note": "(centres undefined)", "Percent Effect": 94.67},
      {"smiles": "CC(=O)N1CCOC2(CCCN(Cc3ccc(Cl)c(C(F)(F)F)c3)C2)C1", "note": "(centres undefined)", "Percent Effect": -8.143},
      {"smiles": "COCCN(C)C(C(=O)O)c1cc(Cl)ccc1OC", "note": "(centres undefined)", "Percent Effect": -4.575},
      {"smiles": "COCC(=O)N1CCCC(c2nc(N(C)C)ncc2-c2ccccc2)C1", "note": "(centres undefined)", "Percent Effect": 96.39},
      {"smiles": "CN(Cc1nnc(C2CC2)o1)CC1CCCN1c1cccnn1", "note": "(centres undefined)", "Percent Effect": 15.59},
      {"smiles": "CCCN(CC1CC1)C(=O)Nc1ccc(N2CCSCC2)cc1C", "Percent Effect": -17.78},
      {"smiles": "Cc1nc(-c2ccccc2C)n(CC(=O)NC(C)C)n1", "Percent Effect": -16.1},
      {"smiles": "CN(CCOc1cccc(CNC(=O)C2CC2)c1)C1CCOCC1", "Percent Effect": -18.9},
      {"smiles": "COCCOc1ccc(NC(=O)N(C)Cc2ccsc2)cn1", "Percent Effect": -6.376},
      {"smiles": "Cc1nccc(-c2cccc(NCC(=O)N3CCCCCCC3)c2)n1", "Percent Effect": 4.13},
      {"smiles": "CC(C)Nc1n[nH]c2nc(C3CCN(C(=O)c4ccccn4)C3)ccc12", "note": "(centres undefined)", "Percent Effect": 75.7},
      {"smiles": "CCN(Cc1nc2c(cnn2C)c(=O)[nH]1)Cc1ccccc1C", "Percent Effect": -3.933},
      {"smiles": "c1cnc(N2CCC(c3n[nH]c4ncccc34)C2)nc1", "note": "(centres undefined)", "Percent Effect": 117.8},
      {"smiles": "N#CC(NC(=O)c1cccc2c1OCCO2)c1ccc(F)cc1F", "note": "(centres undefined)", "Percent Effect": -4.984},
      {"smiles": "Cn1c(CS(=O)(=O)Cc2ccc(Cl)cc2)cc(=O)n(C)c1=O", "Percent Effect": 5.826},
      {"smiles": "Cc1ccccc1C(C(=O)N1CCN(C(=O)c2ccc[nH]2)CC1)N(C)C", "note": "(centres undefined)", "Percent Effect": 2.077},
      {"smiles": "Cc1cnc(N2CCOC(C(=O)NCc3ccccc3)C2)s1", "note": "(centres undefined)", "Percent Effect": 138.3},
      {"smiles": "CCc1nc(CNc2cc(Cl)ccc2OCC2CCCO2)no1", "note": "(centres undefined)", "Percent Effect": -12.87},
      {"smiles": "COc1ccccc1OC1CCN(C(=O)c2cccc(O)c2C)CC1", "Percent Effect": 0.8848}
    ]}
  ]
}
